The record followed here is PubChem BioAssay.

The nature of assay [1]: reducers of endogenous Her2 protein level, primary screen, SKBR3 breast tumor cells, AlphaScreen, ATP viability (AID 461;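 active = Her2 level under about 52% in both replicate screens, with viability over 70% of control, limit read from the data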;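 as to Her2 level: lower value means less Her2 protein in the cells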;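 as to viability: percent of carrier control wells set as 100% viability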). The note with it: 18-24 h, measured here: SKBR3 viability, ATP luminescence, at 10 µM. (In Alpha technology, singlet oxygen from a donor bead excites a nearby acceptor bead.)
Assay [2] deals with Receptor tyrosine-protein kinase erbB-2 (Homo sapiens) (UniProt P04626). The description is as above. To be noted: 18-24 h, at 10 µM, stronger effect = lower value.
Assay [3] can be described thus: SK-BR-3 cell growth inhibitors, pilot screen, 24 h, human (AID 572;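 active = viability at or below 10% of carrier control in both of two separate runs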;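 also: compound exposure lasted between 18 and 24 h rather than exactly 24 h; 100% = carrier-treated control wells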). To be noted: SK-BR-3 viability, CellTiter-Glo luminescence, at 10 µM, stronger effect = lower value. For orientation: In ATP-based viability assays light output follows the ATP content of the culture.
The nature of assay [4]: HUVEC growth inhibition – cell-based, human, primary screen (AID 575).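 Also: 100% = median of untreated cell wells with 0.1% DMSO on each plate.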 The note with it: HUVEC proliferation, CellTiter-Glo luminescence, 72 h; at 10 µM; stronger effect = lower value.
A short description of assay [5]: growth inhibitors of H69AR lung tumor, primary screen, human, duplicate replicates (AID 580;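 active = viability at or under a set limit in both replicates, limit being median viability minus 3 SD, cut at about 48% in these data, passing the limit was not always enough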;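 also: 100% = mean luminescence of untreated wells and 0% = no signal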). To be noted: H69AR lung tumor cells viability, ATP luminescence, 72 h; at 10 µM; stronger effect = lower value.
The nature of assay [6]: reversal of MRP1-mediated doxorubicin resistance, pilot screen, H69AR cells, doxorubicin co-treatment (AID 601;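 active = viability loss from added drug above about 55%, and viability with drug at most 40%, in both replicates, limit read from the data, passing the limit was not always enough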). The note with it: CellTiter-Glo, 72 h, at 10 µM; for differential viability (reversal): stronger effect = higher value.
A short description of assay [7]: 384-well plate pilot, post-Golgi transport modulator project, inhibition of yeast transport mutant growth (AID 636; in the data active = inhibition above about 31%). The note with it: absorbance 615 nm, about 18 h, stronger effect = higher value.
A short description of assay [8]: growth suppression of yeast trafficking mutant, preliminary HTS, modulators of trafficking downstream of Golgi apparatus project, 1536-format plate, OD 615 nm (AID 637; in the data active = inhibition above about 30%). To be noted: yeast transport mutant growth, absorbance 615 nm, 18 h; stronger effect = higher value.
The nature of assay [9]: OD615 S. cerevisiae growth inhibition, permissive medium, pilot counter-assay, permissive growth control for S. cerevisiae lifespan shortening project (AID 705;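 active = growth inhibition above 25% in both replicates, a cutoff set 3 SD above the mean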). To be noted: OD615, 24 h, at 10 µM, stronger effect = higher value.
Assay [10] can be described thus: Restrictive medium S. cerevisiae growth inhibition, OD615, pilot screen of yeast lifespan reduction project, restrictive growth control (AID 706;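 active = growth inhibition above a set limit, 3 SD over mean compound inhibition, in both replicates, cut at about 43% in these data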;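 also: modified DeaD lifespan yeast strain shifted to restrictive glucose medium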). The note with it: OD615, 48 h, at 10 µM, stronger effect = higher value.
The nature of assay [11]: viability gain of MRP-1-high H69AR cells under doxorubicin, pilot screen, MRP-1 activator project, CellTiter-Glo, duplicate (AID 807;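 active = viability increase at or above a cutoff of the median across tested compounds plus 3 SD, cut at about 8.5% in these data, passing the limit was not always enough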;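 also: compound pretreatment 18-22 h then 72 h combined with doxorubicin; 0% = doxorubicin alone and 100% = vehicle without doxorubicin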). To be noted: H69AR viability with doxorubicin, CellTiter-Glo luminescence; at 10 µM; stronger effect = higher value.
Assay [12] in a line: growth suppression of beta-catenin knockout HCT116, pilot screen, human colon tumor cells (AID 823;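 active = cell viability at or below a set limit in both duplicate runs, the limit being the all-compound median minus 4 SD, cut at about 23% in these data, passing the limit was not always enough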;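 also: 0% = wells killed by 20 µM Hyamine and 100% = untreated DMSO cell wells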). The note with it: CellTiter-Glo, 60 h, at 10 µM, stronger effect = lower value.
Assay [13] can be described thus: growth suppression of PTEN-deleted HCT116, pilot screen, cell-based, HCT116 clonal line, CellTiter-Glo (AID 824;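 active = viability at or below 27.92% in each of two runs, the all-compound median minus 4 SD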;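 also: 0% = 20 µM Hyamine control and 100% = vehicle cell control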). The note with it: 60 h, at 10 µM, stronger effect = lower value.
Assay [14] is described as follows: inhibitors of the yeast RAM network, pilot screen, dse1pr::URA3 reporter, 5-FOA selection (AID 869;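 active = inhibition over a set limit, the all-compound mean plus 3 SD, in both replicate runs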;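 also: 0% = DMSO wells with no growth and 100% = 10 µM 1-NA-PP1 with full growth; RAM network block rescues cells from 5-FOA so hits raise OD615 growth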). The note with it: S. cerevisiae dse1pr::URA3 5-FOA growth, OD615, 2 d; at 10 µM; stronger effect = higher value; strain carries analog-sensitive mutant Cbk1 kinase.
The nature of assay [15]: RAM signaling pathway blockade in yeast – S. cerevisiae, Pdr1DBD-CYC8 efflux-inhibited sensitized strain, primary screen (AID 1298;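 active = RAM network inhibition above 8.4% in each of two replicates, 3 SD over the compound average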;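 also: 0% = DMSO untreated cells without growth and 100% = 10 µM 1-NA-PP1 full growth; higher means more yeast growth rescued from 5-FOA killing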). To be noted: S. cerevisiae cbk1-as DSE1-URA3 strain, 5-FOA growth OD615, 2 d; at 50 µM; stronger effect = higher value.
Setting [16] is: H69AR cells + 2 uM doxorubicin, measured here: viability with 2 uM doxorubicin, stronger effect = lower value.
Setting [17] is: H69AR cells, compound alone cytotoxicity.

In general, viability refers to a read-out of living cells in per cent, often relative to untreated cells. In general, inhibition refers to the change of the read-out against control, counted positive when it falls.

Inconclusive results are not listed. Active and inactive are the calls of the source.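 The calls were made as follows, unless noted: active = viability at or below 30% in both replicate assays; inconclusive = viability at or below 30% in just one of the two assays; inactive = the rest.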

Sequence of Receptor tyrosine-protein kinase erbB-2 (Homo sapiens) (P04626 whole entry, looked up): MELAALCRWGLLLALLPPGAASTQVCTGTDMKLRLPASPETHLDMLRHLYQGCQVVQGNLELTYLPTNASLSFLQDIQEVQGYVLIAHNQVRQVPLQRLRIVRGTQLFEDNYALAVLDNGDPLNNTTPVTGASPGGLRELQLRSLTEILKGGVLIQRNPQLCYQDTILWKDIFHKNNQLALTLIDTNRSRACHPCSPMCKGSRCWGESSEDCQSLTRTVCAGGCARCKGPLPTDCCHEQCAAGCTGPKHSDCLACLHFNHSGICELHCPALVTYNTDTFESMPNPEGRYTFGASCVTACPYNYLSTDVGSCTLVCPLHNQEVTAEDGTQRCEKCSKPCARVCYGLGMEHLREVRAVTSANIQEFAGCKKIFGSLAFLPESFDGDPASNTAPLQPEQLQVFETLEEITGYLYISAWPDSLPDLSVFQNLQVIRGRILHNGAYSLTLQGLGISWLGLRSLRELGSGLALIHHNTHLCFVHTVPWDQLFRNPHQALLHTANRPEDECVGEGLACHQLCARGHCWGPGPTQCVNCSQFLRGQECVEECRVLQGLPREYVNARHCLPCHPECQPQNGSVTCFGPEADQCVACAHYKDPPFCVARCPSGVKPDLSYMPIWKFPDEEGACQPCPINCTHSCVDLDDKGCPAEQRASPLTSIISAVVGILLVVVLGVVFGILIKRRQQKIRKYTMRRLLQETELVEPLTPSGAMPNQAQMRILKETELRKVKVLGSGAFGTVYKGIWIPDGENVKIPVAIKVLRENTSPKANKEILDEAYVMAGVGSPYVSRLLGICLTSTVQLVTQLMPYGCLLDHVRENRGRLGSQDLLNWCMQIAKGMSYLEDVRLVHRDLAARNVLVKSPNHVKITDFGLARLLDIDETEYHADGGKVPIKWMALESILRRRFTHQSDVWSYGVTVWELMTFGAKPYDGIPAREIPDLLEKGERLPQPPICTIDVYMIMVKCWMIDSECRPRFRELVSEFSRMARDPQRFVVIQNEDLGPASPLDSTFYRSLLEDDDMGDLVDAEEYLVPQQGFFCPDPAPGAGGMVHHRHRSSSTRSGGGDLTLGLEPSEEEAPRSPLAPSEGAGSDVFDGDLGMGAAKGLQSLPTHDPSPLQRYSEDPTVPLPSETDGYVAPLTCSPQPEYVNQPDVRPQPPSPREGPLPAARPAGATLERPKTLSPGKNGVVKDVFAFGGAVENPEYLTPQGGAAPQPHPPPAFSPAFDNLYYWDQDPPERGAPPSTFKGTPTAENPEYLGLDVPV

As to `O=C(Nc1ccc2c(c1)OCO2)c1ccc(CN2CCOCC2)cc1`, the viability in assay [1] is 97.5%; in [3] it was 97.5% (inactive); in assay [4] it was 98.7% (inactive); in assay [5], 97.3% (inactive); in assay [6] (setting [16]) it was 88.3%; in assay [6] (setting [17]), 97.3%. Moreover, the viability in assay [12] was 71.3% (inactive); in assay [13] it was 81.5% (inactive). Further, the Her2 level in assay [2] is 88% (inactive). Further, the differential viability (reversal) in assay [6] (H69AR cells + 2 uM doxorubicin) was 9.03% (inactive). Also, the results for the inhibition in assay [7], in assay [8] and in [14] were -7.07% (inactive), 7.1% (inactive) and -0.165% (inactive), respectively. Also, the growth inhibition is -6.27% (inactive) in [9] and -16.3% (inactive) in assay [10]. For the same compound, the viability increase in assay [11] was 0.57% (inactive). Moreover, in [15], the RAM network inhibition is 9.65% (inactive).

For the compound `CCOC(=O)C1CCN(Cc2ccc(F)c(Br)c2)CC1`, the viability in [1] was 122%; in assay [3], 122% (inactive); in assay [4], 106% (inactive); in assay [5], 85.5% (inactive); in assay [6] (setting [16]), 92.8%; in assay [6] (setting [17]), 85.5%. Besides, the viability was 90.4% (inactive) in assay [12] and 91.9% (inactive) in [13]. Moreover, in assay [2], the Her2 level is 118% (inactive). Moreover, in [6] (H69AR cells + 2 uM doxorubicin), the differential viability (reversal) was -7.29% (inactive). The results for the inhibition in [7], in [8] and in [14] were -1.17% (inactive), 9.5% (inactive) and 2.35% (inactive), respectively. Also, the growth inhibition is -3.72% (inactive) in assay [9] and -1.05% (inactive) in assay [10]. In addition, in [11], the viability increase is -2.69% (inactive). The RAM network inhibition in [15] was -0.36% (inactive).

Take `Cc1ccc(-c2cc3nc4c(c(=O)n3[nH]2)CCCC4)cc1`: the viability in assay [1] was 105%; in assay [3], 105% (inactive); in assay [4], 88.7% (inactive); in assay [5], 91.9% (inactive); in [6] (setting [16]), 93.4%; in [6] (setting [17]) it was 91.9%. The figures for the viability in assay [12] and in assay [13] were 95.2% (inactive) and 90.4% (inactive), respectively. In addition, the Her2 level in assay [2] is 119% (inactive). In assay [6] (H69AR cells + 2 uM doxorubicin), the differential viability (reversal) was -1.42% (inactive). Moreover, the results for the inhibition in [7], in [8] and in assay [14] were -0.26% (inactive), -10% (inactive) and 2.7% (inactive), respectively. In addition, the growth inhibition in assay [9] was -17% (inactive); in assay [10], -22.5% (inactive). Moreover, the viability increase in [11] is -0.73% (inactive). In addition, in [15], the RAM network inhibition is 5.06% (inactive).

As for `CCn1c(C(=O)N2CCC(C(=O)N3CCN(c4ccccn4)CC3)CC2)cc2sccc21`, the viability in assay [1] is 95%; in assay [3] it was 95% (inactive); in [4], 93.4% (inactive); in [5] it was 87.1% (inactive); in assay [6] (setting [16]) it was 54.2%; in assay [6] (setting [17]), 87.1%. For the same compound, the values for the viability in assay [12] and in assay [13] were 78.3% (inactive) and 78.2% (inactive), respectively. Moreover, the Her2 level in assay [2] is 108% (inactive). The differential viability (reversal) in assay [6] (H69AR cells + 2 uM doxorubicin) was 32.9% (inactive). For the same compound, the inhibition in [7] was -2.8% (inactive); in [8] it was -3.5% (inactive); in [14], 0.93% (inactive). Also, the growth inhibition is -11.8% (inactive) in [9] and -12.2% (inactive) in assay [10]. For the same compound, the viability increase in assay [11] is -3.83% (inactive). Also, in assay [15], the RAM network inhibition is 1.16% (inactive).

Take `CCOc1ccc(N(CC(=O)NC2CCCC(C)C2C)S(=O)(=O)c2c(C)noc2C)cc1` (stereo not drawn): the viability in assay [1] is 89.5%; in [3], 89.5% (inactive); in assay [4], 64.3% (inactive); in [5], 73.1% (inactive); in assay [6] (setting [16]), 66.3%; in assay [6] (setting [17]) it was 73.1%. In addition, the viability was 82.8% (inactive) in [12] and 83.6% (inactive) in assay [13]. In assay [2], the Her2 level was 81.5% (inactive). Also, the differential viability (reversal) in [6] (H69AR cells + 2 uM doxorubicin) is 6.81% (inactive). Also, the inhibition in assay [7] was 1.41% (inactive); in assay [8] it was 13.5% (inactive); in assay [14], 0.98% (inactive). Besides, the growth inhibition was -9.98% (inactive) in assay [9] and -14.4% (inactive) in assay [10]. The viability increase in [11] was -1.09% (inactive). For the same compound, in assay [15], the RAM network inhibition was 6.62% (inactive).

In the case of `O=c1c(-c2ccccc2)coc2c(CN3CCOCC3)c(O)ccc12`, the viability is 110% in [1]; 110% (inactive) in assay [3]; 96.4% (inactive) in assay [4]; 99% (inactive) in assay [5]; 100% in [6] (setting [16]); 99% in [6] (setting [17]). Moreover, the values for the viability in assay [12] and in assay [13] were 91.7% (inactive) and 99.7% (inactive), respectively. In [2], the Her2 level was 105% (inactive). The differential viability (reversal) in assay [6] (H69AR cells + 2 uM doxorubicin) was -1.39% (inactive). Further, the inhibition in [7] is 0.95% (inactive); in assay [8], -7.87% (inactive); in assay [14], 0.58% (inactive). Moreover, the growth inhibition was -9.23% (inactive) in assay [9] and 4.11% (inactive) in assay [10]. In [11], the viability increase was -4.13% (inactive). In assay [15], the RAM network inhibition is -0.61% (inactive).

In the case of `COc1ccc(-c2nc(CCNC(=O)c3ccco3)cs2)cc1OC`, the viability was 96.5% in assay [1]; 96.5% (inactive) in assay [3]; 89.2% (inactive) in [4]; 77.9% (inactive) in [5]; 77.4% in [6] (setting [16]); 77.9% in assay [6] (setting [17]). The viability in [12] is 95.3% (inactive); in assay [13], 87.7% (inactive). Besides, the Her2 level in [2] is 102% (inactive). Further, in assay [6] (H69AR cells + 2 uM doxorubicin), the differential viability (reversal) is 0.52% (inactive). The results for the inhibition in [7], in assay [8] and in assay [14] were -4.67% (inactive), -2.95% (inactive) and 0.415% (inactive), respectively. The values for the growth inhibition in assay [9] and in [10] were -4.64% (inactive) and -8.75% (inactive), respectively. The viability increase in [11] is -3.3% (inactive). Also, the RAM network inhibition in assay [15] is -1.56% (inactive).

As for `CC(C)(O)C#Cc1ccc(C(=O)N2CCN(C(=O)c3ccco3)CC2)cc1`, the viability in [1] was 102%; in assay [3] it was 102% (inactive); in assay [4], 108% (inactive); in [5], 96.9% (inactive); in [6] (setting [16]), 87.9%; in assay [6] (setting [17]) it was 96.9%. Besides, the viability is 92.4% (inactive) in assay [12] and 99.8% (inactive) in assay [13]. In addition, the Her2 level in assay [2] was 88% (inactive). Further, in assay [6] (H69AR cells + 2 uM doxorubicin), the differential viability (reversal) is 8.95% (inactive). Also, the inhibition was -3.87% (inactive) in assay [7], 2.74% (inactive) in [8] and 0.66% (inactive) in assay [14]. Also, the growth inhibition was -17.3% (inactive) in [9] and -11.2% (inactive) in assay [10]. Further, the viability increase in [11] was -0.62% (inactive). Besides, the RAM network inhibition in assay [15] was 2.19% (inactive).

Consider `COc1ccccc1N1CCN(C(=O)c2cc(C3CC3)on2)CC1`, for which the viability in assay [1] was 84%; in assay [3], 84% (inactive); in assay [4], 80.8% (inactive); in assay [5] it was 86.5% (inactive); in assay [6] (setting [16]), 93.2%; in assay [6] (setting [17]), 86.5%. In addition, the viability in [12] was 98.5% (inactive); in assay [13], 103% (inactive). For the same compound, in assay [2], the Her2 level is 110% (inactive). The differential viability (reversal) in assay [6] (H69AR cells + 2 uM doxorubicin) is -6.73% (inactive). In addition, the inhibition is -0.64% (inactive) in assay [7], -3.5% (inactive) in [8] and 0.905% (inactive) in assay [14]. For the same compound, the growth inhibition in assay [9] is -9.72% (inactive); in assay [10] it was 0.825% (inactive). For the same compound, the viability increase in assay [11] was 0.32% (inactive). Also, the RAM network inhibition in [15] is 2.48% (inactive).
